According to PubChem BioAssay AID686999 (Broad Institute, 2013):
Measured potencies and affinities stand elsewhere. Results filed as inconclusive are left out. Active and inactive are the calls of the source.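 How the source made its calls: active means active in every separate test run, each with half-maximal potency at or under twice its top valid dose; inconclusive means the separate test runs give conflicting calls; inactive means inactive in every test run, including signal rising instead.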

Test: Cryptococcus growth inhibition by alamar blue – cell lysis, cherry-picks, replicate tests, mechanism study for C. neoformans antifungal project, dose response (AID 686999)
Details: 72 h; series mostly up to 35 µM

outcome, inactive:
COc1ccc(C(=O)NC(=S)Nc2ccccc2N2CCCCC2)cc1[N+](=O)[O-], CC(C)CC1(C)N=C(c2ccccc2)C(=S)N1 (stereo not drawn), O=C(NCCN1CCCCC1)[C@H]1N[C@H]2c3ccc(-c4ccncc4)c(=O)n3C[C@H]2[C@@H]1CO, COc1ccc(NC(=S)NCc2ccc(Cl)cc2)c(OC)c1, O=C(NC(=S)Nc1cc(Cl)ccc1N1CCOCC1)c1ccccc1[N+](=O)[O-], S=C(NCc1ccccc1)NCC1COc2ccccc2O1 (stereo not drawn), COC(=O)C1=C(C)N(CC(C)C)C(=S)NC1c1ccc(F)cc1 (stereo not drawn), COC(=O)C1=C(C)N(Cc2ccccc2)C(=S)N[C@H]1c1cccc(F)c1, COc1ccccc1CNC(=S)NCc1ccc(Cl)cc1, O=C(NC(=S)Nc1ccc(Br)cc1)C1CCC1, O=C(NC(=S)Nc1cccc(F)c1)c1cccc([N+](=O)[O-])c1, COC(=O)C1=C(C)N(Cc2ccc(F)cc2)C(=S)NC1c1cccc(Cl)c1 (stereo not drawn), Cc1cc(Cl)ccc1NC(=S)NCc1ccc(F)cc1, CCc1nc(N2CCCCC2C)c2oc3ccccc3c2n1 (stereo not drawn), COC(=O)C1=C(C)N(Cc2ccc(Cl)cc2)C(=S)NC1c1cccc(Cl)c1 (stereo not drawn), COc1cccc(NC(=S)N2CCC(Cc3ccccc3)CC2)c1, CO[C@H]1CN(C)C(=O)c2cc(NC(=O)C3CC3)ccc2OC[C@@H](C)N(Cc2cncnc2)C[C@H]1C, S=C(Nc1ccc(Cl)cc1Cl)Nc1ccccc1Oc1ccccc1
